Experimental data as given in PubChem BioAssay.

experiment: inhibitors of Chlamydomonas gravitaxis, primary screen, whole organism, Chlamydomonas reinhardtii, WT vs cilia-less mutant, absorbance, 96-well (AID 463189); conditions: OD600 absorbance, 2 days, at 10 µM, hits give high values;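 active = inhibition at or above 50% relative to wild type and mutant plate controls; inactive = inhibition below 50%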;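 note: 0% = wild type cc124 cells in DMSO and 100% = ciliumless bld1 mutant cells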

inhibition, inactive:
COc1cccc(OC)c1OCCNCC1COc2ccccc2O1 (centres undefined) 0.114%
CCOC(=O)c1cnc2c(cnn2CC)c1NN=C(C)C 7.54%
CN1C2CCC1CC(OC(c1ccccc1)c1ccccc1)C2 (centres undefined) 1.86%
Nc1nc(SCc2ccc([N+](=O)[O-])cc2)c2ncn([C@@H]3O[C@H](CO)[C@H](O)C3O)c2n1 (some centres undefined) -2.89%
NCCc1cnc[nH]1 2.56%
NCCc1ccc(O)c(O)c1 -0.97%
O=C(O)c1cc2cc(Cc3cccnc3)ccc2o1 -4.17%
C1CCc2nnnn2CC1 5.68%
C[C@H]1CC2C3CCC4=CC(=O)C=C[C@]4(C)[C@@]3(Cl)[C@@H](O)C[C@]2(C)[C@@]1(O)C(=O)CO (some centres undefined) -2.71%
NC(N)=NCCSSCCN=C(N)N -8.7%
NO -14.1%
COc1ccc2c(c1)c(CC(=O)N1CCOCC1)c(C)n2C(=O)c1ccc(Cl)cc1 6.6%
O=C(CCc1ccc(O)cc1)c1c(O)cc(O)cc1O -0.519%
CC1CCN(CC[C@H]2CCCN2S(=O)(=O)c2cccc(O)c2)CC1 -12.1%
CN(C)C(=O)/N=N/C(=O)N(C)C -5.45%
CNCC[C@@H](Oc1ccc(C(F)(F)F)cc1)c1ccccc1 34%
CN1C2CCC1CC(NC(=O)c1nn(C)c3ccccc13)C2 (centres undefined) 10.7%
NCCCCNCCCN -15.4%
O=C(O)CCCCCCCC(=O)O 5.5%
